Bioassay records (PubChem)
BH1578 lux ind: inducers of Vibrio cholerae quorum light production without autoinducers, primary screen, BH1578 luxS cqsA deficient, single point; V. cholerae BH1578 lux reporter, luminescence, 6 h; activation, % at 18.7 µM; hit rate 0.16% among 350,000; in the data active = activation mostly above about 9.7%, no sharp cut-off
CCHF vOTU inh: CCHFV vOTU protease inhibitors, primary screen, biochemical, Pep-AMC substrate, fluorescence. Crimean-Congo hemorrhagic fever virus L polyprotein viral ovarian tumor (vOTU) protease …. inhibition, % at 11.5 µM. hit rate 0.55% among 370,000; in the data active = inhibition above about 30%
DUSP3 inh: VHR1 phosphatase inhibitors, primary screen, biochemical, absorbance, uHTS | Dual specificity protein phosphatase 3 (Homo sapiens), P51452 | recombinant VHR phosphatase, pNPP absorbance | inhibition, % at 13.3 µM | hit rate 0.52% among 290,000; in the data active = inhibition above about 50%
TcdB GH inh: TcdB glycohydrolase inhibitors, primary screen, biochemical, single point, plate reader; TcdB glycohydrolase enzymatic assay; inhibition, % at 9.99 µM; hit rate 0.24% among 350,000; AID 652162, 2013; in the data active = inhibition above about 10%
PriA SSB inh: inhibitors of Klebsiella pneumoniae PriA binding to SSB C-terminal tail, primary screen, biochemical, AlphaScreen | hit rate 0.6% among 430,000 | AID 1272365, 2023 | PriA–SSB C-terminal tail interaction (Klebsiella pneumoniae) | AlphaScreen SSBct-PriA binding, biotinylated peptide | inhibition, % at 33 µM; in the data active = inhibition mostly above about 37%, no sharp cut-off; inactive = mostly below about 20%
PrPC surface inh: inhibitors of human cell surface prion protein PrPC, primary screen, cell-based, TR-FRET. TR-FRET read-out. hit rate 0.43% among 370,000. inhibition, % at 13.8 µM. Major prion protein (Homo sapiens), P04156; in the data active = inhibition above about 24%
Hits are given with their value; ! = not confirmed by another sample. Hits are enriched below; roughly 1.5% of the tested compounds scored in any of these assays.

How did CCCC(=O)Nc1ccc2c(c1)OC[C@H](C)N(CC1CCCC1)C[C@H](C)[C@@H](OC)CN(C)C2=O do in these assays?
TcdB GH inh: 30

Results for COc1ccc(C(=O)NNC(=S)NC(=O)c2ccc(Cl)cc2)cc1 ?
CCHF vOTU inh: inactive; TcdB GH inh: inactive; PriA SSB inh: inactive; PrPC surface inh: inactive

How did ONC(=Nc1ccccc1Cl)c1ccccc1Cl do in these assays?
BH1578 lux ind: inactive; CCHF vOTU inh: inactive; DUSP3 inh: inactive; TcdB GH inh: 16.6; PriA SSB inh: inactive; PrPC surface inh: inactive

Results for COc1cc(C=NNC(=O)CC#N)ccc1OC/C=C/c1ccccc1 ?
PriA SSB inh: 68

How did COc1ccc(-c2csc(C(=O)Nc3ccc(NC(=O)c4ccco4)cc3)c2-n2cccc2)cc1 do in these assays?
PriA SSB inh: inactive

What do the screens show for `CC1(c2ccccc2)CC(C)(C)N(C(=O)C2CCCO2)c2ccccc21` (stereo not drawn)?
BH1578 lux ind: inactive; CCHF vOTU inh: 35.2; DUSP3 inh: inactive; TcdB GH inh: inactive; PriA SSB inh: inactive; PrPC surface inh: inactive

Results for COc1cc2[nH]c3c(=O)n(CCN4CCCCC4)cnc3c2cc1OC ?
BH1578 lux ind: inactive; CCHF vOTU inh: inactive; DUSP3 inh: 53.4; PriA SSB inh: inactive; PrPC surface inh: inactive

Results for COC1(CNC(=O)NC(c2ccccc2)c2ccccc2)CCSC1 (stereo not drawn) ?
PriA SSB inh: inactive

What do the screens show for `COc1coc(C(=O)Nc2ccc(Oc3ccccc3)cc2)cc1=O`?
PriA SSB inh: inactive

What do the screens show for `O=C(c1n[nH]c2ccccc12)N1CCN(Cc2nncn2-c2ccccc2)CC1`?
PriA SSB inh: inactive

Results for O=C(CSc1ncnc2c1cnn2-c1cccc(Cl)c1)Nc1ccc(Br)cc1 ?
PriA SSB inh: inactive

What do the screens show for `CN(C)c1ccc(-c2nc3ccccc3n2CCOc2ccccc2)cc1`?
PriA SSB inh: 29.0

How did O=C(O)CCc1nnc(SCC(=O)Nc2ccc(F)c(Cl)c2)[nH]c1=O do in these assays?
PriA SSB inh: inactive

Results for Nc1nc2ccc(C(=O)O)cc2s1 ?
PriA SSB inh: 89.0!

How did CCn1c(CNC(=O)c2cccc(C)c2)nnc1SCC(=O)NC1=NCCS1 do in these assays?
BH1578 lux ind: inactive; CCHF vOTU inh: inactive; DUSP3 inh: 52.0; TcdB GH inh: inactive; PriA SSB inh: inactive; PrPC surface inh: inactive

How did CC(=O)Nc1ccc(S(=O)(=O)Nc2nc3ccccc3nc2-n2ccc(=NC(=O)c3ccccc3)cc2)cc1 do in these assays?
BH1578 lux ind: inactive; CCHF vOTU inh: inactive; DUSP3 inh: inactive; TcdB GH inh: inactive; PriA SSB inh: inactive; PrPC surface inh: inactive

Results for COc1cc([N+](=O)[O-])c(OC)cc1Nc1ccccc1C(=O)O ?
CCHF vOTU inh: inactive; TcdB GH inh: inactive; PrPC surface inh: inactive

Results for Cc1ccc(C=NNc2cn[nH]c(=O)n2)o1 ?
PriA SSB inh: inactive

How did Clc1ccc(CNCCc2ccc3c(c2)OCO3)cc1 do in these assays?
BH1578 lux ind: inactive; CCHF vOTU inh: inactive; DUSP3 inh: inactive; TcdB GH inh: inactive; PriA SSB inh: inactive; PrPC surface inh: inactive

Results for Fc1ccc(NC(=S)N2CCCc3ccccc32)cc1 ?
BH1578 lux ind: inactive; CCHF vOTU inh: inactive; DUSP3 inh: inactive; PriA SSB inh: 41; PrPC surface inh: inactive

Results for CC(C)(C)c1csc(NC(=O)c2ccc(C(=O)c3ccccc3)cc2)n1 ?
PriA SSB inh: inactive

What do the screens show for `O=C(C1CCc2nc[nH]c2C1)N1CCC(Oc2ncccn2)CC1` (stereo not drawn)?
PriA SSB inh: inactive

Results for CCC1C2CC3C4N(C)c5ccccc5C45CC(C2C5O)N3C1O (stereo not drawn) ?
BH1578 lux ind: inactive; CCHF vOTU inh: inactive; TcdB GH inh: inactive; PrPC surface inh: inactive

What do the screens show for `CCCS(=O)(=O)NC(=O)C1(C)CCN(C(=O)c2ccco2)C1` (stereo not drawn)?
BH1578 lux ind: inactive; CCHF vOTU inh: inactive; TcdB GH inh: 11.5; PrPC surface inh: inactive

How did Nc1ccc(OC(=O)Nc2ccc(O)cc2)cc1 do in these assays?
BH1578 lux ind: inactive; CCHF vOTU inh: inactive; DUSP3 inh: inactive; TcdB GH inh: 12; PriA SSB inh: inactive; PrPC surface inh: inactive

Results for CCCCCCc1ccc(O)c2ncccc12 ?
PriA SSB inh: inactive

Results for Cn1cc([C@@H](O)CNS(=O)(=O)c2ccc3oc(=O)n(C)c3c2)c2ccccc21 ?
PriA SSB inh: inactive

How did CCn1nc(C(=O)O)ccc1=O do in these assays?
PriA SSB inh: inactive

How did C/C(C=NNc1nnc2c(n1)[nH]c1c(C)cccc12)=C\c1ccco1 do in these assays?
PriA SSB inh: inactive

Results for CC(C)(C)N1[C@@H](CC(=O)O)c2cc(C(F)(F)F)ccc2S1(=O)=O ?
BH1578 lux ind: inactive; CCHF vOTU inh: inactive; TcdB GH inh: 12; PriA SSB inh: inactive; PrPC surface inh: inactive

Results for CCOC(=O)C1=C(N)n2c(s/c(=C\c3cccnc3)c2=O)=C(C(=O)OCC)C1c1cccnc1 (stereo not drawn) ?
DUSP3 inh: 57

What do the screens show for `Cn1c(=O)oc2cc(S(=O)(=O)NCc3ccccc3)ccc21`?
BH1578 lux ind: inactive; CCHF vOTU inh: inactive; DUSP3 inh: 50.9; PriA SSB inh: inactive; PrPC surface inh: inactive

Results for O=C(CCc1csc(NC(=O)NC2CCCCC2)n1)NCCc1c[nH]c2ccccc12 ?
PriA SSB inh: inactive

Results for O=C(NC(=S)Nc1ccccc1N1CCCC1)c1ccc([N+](=O)[O-])cc1 ?
BH1578 lux ind: inactive; CCHF vOTU inh: inactive; DUSP3 inh: inactive; PriA SSB inh: 70; PrPC surface inh: inactive
